Outcome and AC50 data for 29 compounds are collected here from PubChem BioAssay (EPA / NIEHS).

A word on the AC50: it is the midpoint of the concentration-response curve, whichever way the signal moves.

Calls of active or inactive are those of the source. How the source made its calls: active means hit-call score of the fitted dose curve at least 0.9, where 1 is the maximum; inactive means score below 0.9.

Read-out in this assay: Matrix Metallopeptidase 1 (MMP1), MMP1 (gene 4312)
Put plainly: BSK_BE3C_MMP1: BioMAP Diversity Plus: BE3C Assay for Matrix Metallopeptidase 1 (MMP1) Biomarker Activity (AID 2283024). The following applies: primary human bronchial epithelial cells; actives raise or lower the signal. Summed up:
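In this multiplexed primary-cell system, human bronchial epithelium received chemicals for 24 h before an ELISA for MMP1. Values reflect bidirectional fits normalised to the DMSO baseline.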
For the compound `CN(C)C(=O)NC1(c2ccccc2)CCN(CCC[C@]2(c3ccc(Cl)c(Cl)c3)CCCN(C(=O)c3ccccc3)C2)CC1`, the result was inactive. Same read-out and setting: in the case of `CCCCOC(=O)CCCCC(=O)OCCCC` it was “inactive”; in that of `C=CCCCCCCCCCCCC`, “inactive”. Same read-out and setting: in the case of `Nc1nc(Cl)nc2c1ncn2[C@H]1C[C@H](O)[C@@H](CO)O1` it was “inactive”; in that of `Cc1ccc(C(C)(C)C)c(O)c1`, “inactive”; in that of `Oc1ccccc1O`, “inactive”. Turning to `CCCCC(CC)COC(=O)CCCCCCCC(=O)OCC(CC)CCCC` (centres undefined), the outcome was inactive.

Take `CC(=O)[C@@]1(O)CC[C@H]2[C@@H]3CCC4=CC(=O)CC[C@]4(C)[C@H]3CC[C@@]21C`: the AC50 is 8.47 µM (active). Regarding `CCCCCCCCCCCCCCOS(=O)(=O)O`, the AC50 is 31.8 µM (active).

Turning to `O=C(O)c1cccnc1`, the outcome was inactive.

As for `Nc1nc(=S)c2[nH]cnc2[nH]1`, the outcome was inactive. Turning to `CCN(CC)CCOc1ccc(C(=C(Cl)c2ccccc2)c2ccccc2)cc1`, the AC50 was 28 µM (active). In the case of `CCCCc1nc2cccnc2n1Cc1ccc(-c2ccccc2-c2nnn[nH]2)cc1`, the concentration at half-maximal activity (AC50) was 6.21 µM (active). Consider `CC(C)c1cccc(C(C)C)c1`, for which the outcome was inactive.

Regarding `O=C1O[C@H]([C@H](O)CO)C(O)=C1O`, the outcome was inactive. As to `O=[Si]=O`, the outcome was inactive. Still for that read-out and setting: in the case of `CC(=O)O` it was “inactive”. Consider `CS(=O)(=O)c1ccc([C@@H](C[C@H]2CCC(=O)C2)C(=O)Nc2cnccn2)cc1Cl`, for which the result was inactive. In the case of `CC(C)(O)c1ccc(CNC(=O)c2cccnc2Oc2ccc(F)cc2)cc1`, the outcome was inactive.

With `O=NO`, the outcome was inactive.

On to `CC(=O)O[C@]1(C(C)=O)CC[C@H]2[C@@H]3C=C(Cl)C4=CC(=O)[C@@H]5C[C@@H]5[C@]4(C)[C@H]3CC[C@@]21C`, for which the AC50 is 4.91 µM (active). On to `CCCCC(CC)CO` (centres undefined), for which the outcome was inactive.

In the case of `COc1ccc(OC(F)(F)F)cc1CN[C@H]1CCCN[C@H]1c1ccccc1`, the outcome was inactive.

On to `CCc1nc(N)nc(N)c1-c1ccc(Cl)cc1`, for which the outcome was inactive. Take `O=C1CCCCC1`: the result was inactive. Consider `O=C(O)CN(CC(=O)O)CC(=O)O`, for which the outcome was inactive. On to `CC(=O)OC1CC(C)OC(C)O1` (centres undefined), for which the outcome was inactive. On the same count and under the same terms, in the case of `COC(=O)[C@H]1[C@H]2C[C@@H]3c4[nH]c5cc(OC)ccc5c4CCN3C[C@H]2C[C@@H](OC(=O)c2cc(OC)c(OC)c(OC)c2)[C@@H]1OC` it was “inactive”; in that of `CCCC[C@H]1CN(CC2CCOCC2)C(=O)OC12CCN(C1(C)CCN(C(=O)c3c(C)ncnc3C)CC1)CC2`, “inactive”.
